Bioassay records from PubChem.
An excerpt weighted towards active compounds, which were near 2.9% of everything screened.
TSHR antagonist – human thyrotropin receptor antagonism. P16473. TSHR-expressing cells, TSH-stimulated cAMP HTRF, 2 h; stronger effect = lower value. activity change, negative = inhibition, % at 11.5 µM. 330,000 tested, 0.2% active. AID 504810;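 active = activity change below a set negative limit, meaning inhibition stronger than a set level, cut at about -70% in these data; inconclusive = activity change between two set negative limits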; note: % is set by controls: 0 for no effect and ±100 for the full control effect
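Competitive HTRF cAMP read-out (cryptate anti-cAMP antibody, cAMP-d2; 30 min, room temperature) in freshly harvested TSHR cells. Compounds added before TSH at EC80 (4nM final), followed by 2 hours' incubation at 37 deg C.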
B2AR arrestin – beta2AR (human) beta-arrestin recruitment activity; P07550; beta-arrestin recruitment to beta2AR, cell-based reporter; Potency, µM (doses to about 46.1 µM), inactives show top-dose activation, usual class: activators; 330,000 tested, 0.02% active; AID 492947; active = well fitted activation curve with a large enough effect; inconclusive = small, poorly fitted or top-dose-only effect;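 note: potency is the fitted concentration of half-maximal effect; 0% = DMSO controls and full agonism = EC100 isoproterenol or metaproterenol; nearly all actives have a fitted effect of over 65% in size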
Target sequence (P07550 whole entry, looked up): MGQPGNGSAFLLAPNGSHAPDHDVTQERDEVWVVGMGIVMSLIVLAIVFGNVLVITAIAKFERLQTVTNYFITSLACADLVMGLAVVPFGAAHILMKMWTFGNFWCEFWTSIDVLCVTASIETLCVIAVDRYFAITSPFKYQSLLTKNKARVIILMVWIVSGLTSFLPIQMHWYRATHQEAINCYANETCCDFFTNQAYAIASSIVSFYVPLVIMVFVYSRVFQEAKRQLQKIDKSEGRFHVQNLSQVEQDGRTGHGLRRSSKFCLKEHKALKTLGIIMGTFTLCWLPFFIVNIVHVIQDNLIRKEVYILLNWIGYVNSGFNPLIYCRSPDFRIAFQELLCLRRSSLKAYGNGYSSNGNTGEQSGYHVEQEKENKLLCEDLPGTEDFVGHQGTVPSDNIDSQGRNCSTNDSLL
DRD3 agonist – agonists of human D3 dopamine receptor. P35462. D3R DiscoveRx beta-arrestin cells, luminescence, 90 min. max activation, %. 410,000 tested, 0.58% active; in the data active = max activation above about 30%; note: 0% is about no effect
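Agonist-mode cell screen: cells plated at 1500/well and incubated overnight at 37 °C, then exposed to library compounds for 90 min at 37 °C. Detection reagent was added for 30–60 min at room temperature, and luminescence was read.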
DRD3 antagonist – blocks the human D3 dopamine receptor | AID 652054 | 360,000 tested, 2.5% active | D3R cells, DiscoveRx beta-arrestin luminescence, antagonist mode; stronger effect = lower value | max response, negative = inhibition, % | P35462; in the data active = max response below about -50%; inconclusive = no clear call, values can overlap the other calls; note: % is set by controls: 0 for no effect and ±100 for the full control effect
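Cells plated overnight at 1500 cells/well, then exposed to library compounds with dopamine controls for 90 minutes at 37 degrees C. DiscoveRx reagent added for 30–60 minutes at room temperature; luminescence read, quantitative HTS format.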
* = called active by the depositor; ? = inconclusive; / = not tested or not shown; ! = a repeat was not active.

SMILES	TSHR antagonist	B2AR arrestin	DRD3 agonist	DRD3 antagonist
COc1cccc(OCCCn2c(-c3ccc(Cl)cc3)nc3ccccc3c2=O)c1	/	/	-22.2	/
Cc1cccc(OCCCCNCc2ccccc2)c1	13.6	-0.2%	-13.5	?
COc1ccc(NC(=O)CN2CCN(CC(=O)Nc3ccccc3Cl)CC2)c(OC)c1	-12.7	-0.8%	30.4*	26.6
CCn1c(=O)c2sccc2n2c(CCC(=O)Nc3ccc(OC)cc3OC)nnc12	/	/	4.1	/
NC(=O)c1cc(S(=O)(=O)NCc2cccc(Br)c2)cs1	4.7	0.1%	-0.9	1.0
CCOc1ccc(N(CC)S(=O)(=O)N2CCCC(C(=O)Nc3cc(Cl)ccc3C)C2)cc1 (centres undefined)	/	/	-3.2	/
Cc1nn(-c2ccc(N3CCCCC3)nn2)c(C)c1CCC(=O)NCc1ccc(Cl)cc1	/	/	-11.9	/
N#CCC1c2ccccc2CCN1C(=O)Nc1ccc(C(F)(F)F)cc1 (centres undefined)	-14.7	-0.2%	-34.3	-93.9*
COc1cc(/C=C2\CC/C(=C\c3cc(OC)c(O)c(OC)c3)C2=O)cc(OC)c1O	-17.4	0.1%	-7.7	-73.6*
CN(Cc1ccccc1)c1nc(-c2ccc([N+](=O)[O-])cc2)nc2ccccc12	9.6	-0.1%	2.7	-54.0*
CCC(CC)C(=O)N1c2ccccc2C(C)(c2ccccc2)CC1(C)C (centres undefined)	/	/	3.5	/
COc1ccc(C(CNC(=O)COc2ccccc2C)N2CCCCC2)cc1 (centres undefined)	12.3	-1.9%	-18.7	-10.7
CCc1nc2c(OCCC3CCCCC3)cccn2c1N(C=O)Cc1ccc(OC)cc1	/	/	-12.2	-76.7*
CCOC(=O)C(=O)N(C)c1c(CC)nc2c(OCCC3CCCCC3)cccn12	/	/	-22.2	-84.4*
Cn1ccc2c(-c3ccc(CO)cc3)cc3c(c21)C1CCC3C1 (centres undefined)	/	/	-13.6	-64.9*
CCCCCNC(=O)c1cc2c(=O)n3ccccc3nc2n1C	/	/	3.5	/
COC(=O)[C@@H]1[C@H]2C[C@H]3c4[nH]c5ccccc5c4CCN3C[C@@H]2CC[C@@H]1O	-14.6	-0.2%	-80.1	-78.5*
COc1ccc2nc3n(c(=O)c2c1)-c1ncccc1C(=O)NC3C (centres undefined)	/	/	-7.6	-15.0
COc1ccccc1C(CNC(=S)NCc1ccccc1)N1CCCC1 (centres undefined)	1.2	0.2%	-20.4	-28.3
Cc1ccc(C)c(NC(=O)Nc2nnc(N(CC(C)C)CC(C)C)s2)c1	/	/	-17.8	/
CC(C)CN1Cc2ccccc2Oc2cc(Br)ccc2S1(=O)=O	-5.8	-0.6%	5.2	-62.1*
COc1ccc(CC(=O)NC2CC(=O)N(c3cccc(F)c3)C2)cc1OC (centres undefined)	/	/	4.4	/
COc1cccc(C(=O)CC(=O)C(=O)Nc2ccc(C)cc2Cl)c1	-3.8	-1.1%	9.3	5.5
Cc1ccc(C)c(S(=O)(=O)N/N=C/c2ccc(C(=O)O)cc2)c1	6.8	-3.0%	-18.7	-19.0
O=C(CSCC(=O)Nc1ccccc1)N/N=C/c1c(O)ccc2ccccc12	-4.0	-1.0%	1.6	-19.9
SMILES	TSHR antagonist	B2AR arrestin	DRD3 agonist	DRD3 antagonist
CCc1ccc(NC(=O)c2nc(S(=O)(=O)Cc3ccccc3)ncc2Cl)cc1	-73.9*	-0.2%	/	/
Cc1ccc(N2CC(C(=O)Nc3ccc(Cl)cc3Cl)CC2=O)cc1 (centres undefined)	/	/	4.4	/
c1ccc(-c2ccccc2OCCCN2CCCC2)cc1	4.8	-1.5%	-35.2	-71.1*
CCS(=O)(=O)c1ccc2oc(SCC(=O)NCCc3ccc(F)cc3)nc2c1	-13.6	-0.2%	-2.1	1.9
Cc1ccc(CNC(=O)c2nc(-c3ccc(Cl)cc3)n3c2CCCCC3)cc1	/	/	-13.1	/
COc1ccc(NC(=O)CCN2CCN(Cc3ccccc3)CC2)c(OC)c1	21.5	-0.6%	21.4	?
C/C(=N\Nc1ccc(S(=O)(=O)Nc2ccccc2)cc1[N+](=O)[O-])c1ccncc1	-4.2	0.1%	/	/
COc1ccc(NC(=O)CN2CCC(C(=O)c3ccc(F)cc3)CC2)c(OC)c1	-21.0	-0.2%	-16.6	-73.3*
CO[C@H]1C[C@H](O[C@H]2[C@H](C)[C@@H](O[C@@H]3O[C@H](C)C[C@H](N(C)C)[C@H]3OC(C)=O)[C@@H](C)C[C@]3(CO3)C(=O)[C@H](C)[C@@H](OC(C)=O)[C@@H](C)[C@@H](C)OC(=O)[C@@H]2C)O[C@@H](C)[C@@H]1OC(C)=O	/	/	6.5	/
Fc1ccc(N2CCN(Cc3nnc(-c4ccccc4Cl)o3)CC2)cc1	/	/	1.9	/
COc1cc(C(=O)N2CCNC(=O)C2CC(=O)Nc2ccc(C)c(C)c2)cc(OC)c1OC (centres undefined)	/	/	8.4	/
COc1ccccc1Nc1ccc(C(=O)O)cc1[N+](=O)[O-]	-14.9	-0.1%	-16.9	-58.9*
O=C(/C=C/c1ccccc1)Nc1nc2n(n1)C(c1ccc(F)cc1)C=C(c1ccccc1)N2 (centres undefined)	/	/	-3.7	/
CCCCn1cc(S(=O)(=O)c2ccc(Cl)cc2)c(=O)c2cc(F)c(N3CCCC(C)C3)cc21 (centres undefined)	/	/	4.6	/
CCOc1ccc(-n2c(SCc3nc(-c4ccc(OC)cc4)no3)nnc2-c2ccncc2)cc1	/	/	0.9	/
CN1CCCN(Cc2ccccc2C(F)(F)F)CC1	-7.0	-0.1%	-5.8	-84.1*
Cc1ccc(Nc2c(-c3ccccn3)nc3cccc(C)n23)cc1	-9.1	?	-27.2	-81.8*
O=[N+]([O-])c1c(NCCCO)cc(SCc2ccco2)c2nonc12	-3.4	4.9%	-6.7	-63.1*
CCOc1ccccc1CNc1nc2nc(C)c(CC(=O)OC)c(=O)n2[nH]1	/	/	-5.8	/
CCOC(=O)c1c(C)[nH]c(C(=O)COC(=O)C2(C)CC2(Cl)Cl)c1C (centres undefined)	-21.8	0.2%	45.3*	54.2
CCOc1cccc(C(=O)N(Cc2ccc(F)cc2)C2CCS(=O)(=O)C2)c1 (centres undefined)	-0.3	-0.1%	38.1*	22.2
O=C(O)c1cc(NS(=O)(=O)c2ccc3ccccc3c2)ccc1O	7.8	0.0%	-22.2	-108.3*
Cc1ccc(NC(=O)C2CCN(C(=O)c3cnn(-c4ccccc4)c3-n3cccc3)CC2)cc1	/	/	7.7	/
O=c1n(CCCN2CCN(c3cccc(Cl)c3)CC2)nc2ccccn12	-12.9	0.6%	-71.7	-92.6*
CCCCCCCCCCCCCCCC[n+]1cccc(C(=O)N(CC)CC)c1	10.1	-2.0%	-11.0	-74.2*!
SMILES	TSHR antagonist	B2AR arrestin	DRD3 agonist	DRD3 antagonist
O=C(Nc1ccccc1)N1CCN(Cc2ccc(Cl)cc2)CC1	-14.0	-0.1%	-4.3	9.9
CSCCC(NC(=O)c1ccc(Cl)cc1Cl)C(=O)N(C)Cc1nc2ccccc2c(=O)[nH]1 (centres undefined)	6.6	-0.1%	-8.0	-51.3*
CCCCC/C=C\CCC(=O)N[C@H]1[C@H](Oc2c3cc4cc2Oc2ccc(cc2Cl)[C@@H](O[C@@H]2O[C@H](CO)[C@@H](O)[C@H](O)[C@H]2NC(C)=O)[C@@H]2NC(=O)[C@H](NC(=O)[C@@H]4NC(=O)[C@H]4NC(=O)[C@@H](Cc5ccc(c(Cl)c5)O3)NC(=O)[C@H](N)c3ccc(O)c(c3)Oc3cc(O)cc4c3)c3ccc(O)c(c3)-c3c(O[C@H]4O[C@H](CO)[C@@H](O)[C@H](O)[C@@H]4O)cc(O)cc3[C@@H](C(=O)O)NC2=O)O[C@H](CO)[C@@H](O)[C@@H]1O	/	/	-16.7	/
Brc1cccc(OCCCN2CCCCCC2)c1	14.8	0.4%	-17.4	-73.6*
CCOC(=O)c1sc(NC(=O)c2cc(-c3ccccc3C)nc3ccccc23)c(C#N)c1C	-40.4	-0.8%	33.2*	40.4
CC(C)CCN1C(=O)c2ccccc2CC1(C)C(=O)NC1CCCCC1 (centres undefined)	/	/	-4.5	/
CCCOc1cccc(C2c3c(oc4ccccc4c3=O)C(=O)N2c2nncs2)c1 (centres undefined)	/	/	56.0*	/
Cc1cc(C)cc(C(=O)NCCc2sc(-c3ccc(F)cc3)nc2C)c1	/	/	-4.5	/
